Bcl-2 Bim block: human Bim-Bcl-2 interaction inhibition. P10415. Bead-based flow cytometry, Bim peptide-Bcl-2 binding. inhibition, % at 10 µM. actives 0.06% (n = 190,000). AID 950; in the data active = inhibition above about 40%;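 note: 0% = no compound wells with probe peptide and 100% = reference peptide inhibitor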
Bim-Bcl-W: human Bim-Bcl-W interaction inhibition; AID 952; actives 0.02% (n = 190,000); inhibition, % at 10 µM; bead-based flow cytometry, Bim peptide-Bcl-W binding; Q92843;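 note: 0% = bound tracer without compound and 100% = peptide blocker; higher means less fluorescent Bim peptide bound to Bcl-W beads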
Bcl-XL Bim block: disrupts Bim peptide binding to human Bcl-XL. Q07817. bead flow cytometry, fluorescence. inhibition, % at 10 µM. actives 0.04% (n = 190,000). AID 1007
Target sequence (Q07817 whole entry, looked up): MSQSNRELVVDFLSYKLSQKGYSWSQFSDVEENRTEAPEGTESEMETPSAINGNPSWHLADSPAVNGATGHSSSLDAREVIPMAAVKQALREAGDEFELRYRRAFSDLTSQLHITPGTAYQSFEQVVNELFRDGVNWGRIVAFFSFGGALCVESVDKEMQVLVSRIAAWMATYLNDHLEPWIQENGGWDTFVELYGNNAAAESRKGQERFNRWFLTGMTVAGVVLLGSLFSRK
Arbovirus anti: antivirals against arbovirus infection; arbovirus infection cell-based antiviral screen; inhibition, % at 10 µM; actives 0.37% (n = 200,000); AID 1251; in the data active = inhibition above about 30%
Bim-Bcl-B: human Bim-Bcl-B interaction inhibition. Q9HD36. bead-based flow cytometry, Bim peptide-Bcl-B binding. actives 0.073% (n = 190,000). inhibition, % at 10 µM;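 note: 0% = tracer peptide without compound and 100% = reference inhibitor peptide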
Bfl-1 Bim block: disrupts Bim binding to human Bfl-1. inhibition, % at 10 µM. Bead-based flow cytometry, Bim-Bfl-1 binding inhibition. Q16548. actives 0.12% (n = 190,000);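 note: 0% = wells without compound plus tracer and 100% = blocker peptide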
Target sequence (Q16548 whole entry, looked up): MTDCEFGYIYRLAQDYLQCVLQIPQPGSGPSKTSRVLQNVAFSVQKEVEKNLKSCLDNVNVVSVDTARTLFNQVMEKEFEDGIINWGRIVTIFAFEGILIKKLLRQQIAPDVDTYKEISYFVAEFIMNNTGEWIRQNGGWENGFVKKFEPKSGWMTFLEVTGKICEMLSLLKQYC
Starred values were filed as active, the others as inactive. The list is not random: actives were taken first. Their share in the collection is about 0.56%. Cut-off read from the data, not from the text of the source, unless noted: active = inhibition above about 40%.

For CC(C)CCN1CCN(Cc2cccc(C(F)(F)F)c2)CC1CCO (configuration not stated) the results were Bcl-2 Bim block -1.0, Bim-Bcl-W 0.0, Bcl-XL Bim block 0.0, Arbovirus anti -16.3, Bim-Bcl-B -2.0 and Bfl-1 Bim block -4.0.
Screening O=[N+]([O-])c1ccc(-c2cnc(SCc3ccccc3Cl)[nH]2)cc1 returned Bcl-2 Bim block 80.0*, Bim-Bcl-W 12.0, Bcl-XL Bim block 14.0, Arbovirus anti -16.8, Bim-Bcl-B 81.0* and Bfl-1 Bim block 59.0*.
Screening CN(NC(=O)/C=C/C(=O)O)c1ncc(C(F)(F)F)cc1Cl returned Bcl-2 Bim block 0.0, Bim-Bcl-W -1.0, Bcl-XL Bim block -1.0, Arbovirus anti 7.5, Bim-Bcl-B 0.0 and Bfl-1 Bim block -12.0.
Screening O=c1[nH]c2ccc(S(=O)(=O)N3CCN(c4ccccc4F)CC3)cc2s1 returned Bcl-2 Bim block -4.0, Bim-Bcl-W -1.0, Bcl-XL Bim block -4.0, Arbovirus anti 38.0*, Bim-Bcl-B -7.0 and Bfl-1 Bim block -8.0.
Screening CCOC(=O)CSC1=NC(=O)/C(=C\c2ccc(OC(C)=O)cc2)S1 returned Bcl-2 Bim block 12.0, Bim-Bcl-W 9.0, Bcl-XL Bim block 2.0, Arbovirus anti -3.0, Bim-Bcl-B 6.0 and Bfl-1 Bim block 58.0*.
`COc1cc([N+](=O)[O-])ccc1NC(=O)CSc1nc2ccccc2n1-c1ccccc1` gave Bcl-2 Bim block 4.0, Bim-Bcl-W 0.0, Bcl-XL Bim block -5.0, Arbovirus anti -12.3, Bim-Bcl-B -10.0 and Bfl-1 Bim block 8.0.
`Cc1ccccc1N=C1SCC(=O)N1Cc1ccccc1` gave Bcl-2 Bim block -9.0, Bim-Bcl-W -8.0, Bcl-XL Bim block -11.0, Arbovirus anti 37.1*, Bim-Bcl-B -10.0 and Bfl-1 Bim block -10.0.
`COc1ccc(C(=O)Nc2cnc3sc(C)nn3c2=O)cc1` gave Bcl-2 Bim block -4.0, Bim-Bcl-W -1.0, Bcl-XL Bim block 0.0, Arbovirus anti -2.5, Bim-Bcl-B -3.0 and Bfl-1 Bim block -6.0.
Cc1cccc(-n2nc(C)c3c(C(=O)O)cc(-c4cccs4)nc32)c1 was read as Bcl-2 Bim block 0.0, Bim-Bcl-W -2.0, Bcl-XL Bim block 1.0, Arbovirus anti 41.9*, Bim-Bcl-B 1.0 and Bfl-1 Bim block -2.0.
For Cc1cc2c(cc1C)C(c1ccsc1)CC(=O)N2 (configuration not stated) the results were Bcl-2 Bim block -3.0, Bim-Bcl-W -4.0, Bcl-XL Bim block -4.0, Arbovirus anti -9.0, Bim-Bcl-B -6.0 and Bfl-1 Bim block -6.0.
O=C(Nc1cccc(NC(=O)c2cccs2)c1)c1ccco1 was read as Bcl-2 Bim block -1.0, Bim-Bcl-W -2.0, Bcl-XL Bim block 0.0, Arbovirus anti 63.5*, Bim-Bcl-B -1.0 and Bfl-1 Bim block 0.0.
For O=C(Nc1ccc(Br)cc1)c1ccc(F)c(S(=O)(=O)NCc2cccs2)c1 the results were Bcl-2 Bim block -6.0, Bim-Bcl-W -3.0, Bcl-XL Bim block -6.0, Arbovirus anti -17.9, Bim-Bcl-B -4.0 and Bfl-1 Bim block -4.0.
COc1ccccc1NC(=O)c1ccc(COc2ccccc2OC)o1 was read as Bcl-2 Bim block 0.0, Bim-Bcl-W 0.0, Bcl-XL Bim block -1.0, Arbovirus anti 3.1, Bim-Bcl-B 0.0 and Bfl-1 Bim block 0.0.
Screening Cc1cc(C)nc(NS(=O)(=O)c2ccc(NC(=O)CSc3nc(-c4ccccc4)c(C#N)c(=O)[nH]3)cc2)n1 returned Bcl-2 Bim block 0.0, Bim-Bcl-W 4.0, Bcl-XL Bim block 1.0, Arbovirus anti 6.6, Bim-Bcl-B 1.0 and Bfl-1 Bim block -3.0.
For O=C1CSC(=Nc2ccccc2)N1Cc1ccccc1 the results were Bcl-2 Bim block -3.0, Bim-Bcl-W -1.0, Bcl-XL Bim block -1.0, Arbovirus anti 3.2, Bim-Bcl-B -2.0 and Bfl-1 Bim block -2.0.
`C/C=C/c1ccc(OCCCCOc2ccccc2C(C)=O)c(OC)c1` gave Bcl-2 Bim block -5.0, Bim-Bcl-W -2.0, Bcl-XL Bim block -2.0, Arbovirus anti 35.7*, Bim-Bcl-B -7.0 and Bfl-1 Bim block -13.0.
CCCc1cc(=O)[nH]c(SCC(=O)NC)n1 was read as Bcl-2 Bim block -1.0, Bim-Bcl-W -1.0, Bcl-XL Bim block 1.0, Arbovirus anti 71.9*, Bim-Bcl-B 0.0 and Bfl-1 Bim block 3.0.
